From PubChem
NPR1 antag = Natriuretic polypeptide receptor (hNpr1) antagonism - Primary qHTS; Atrial natriuretic peptide receptor 1 (Homo sapiens), P16066; AID 1347048, 2019; Potency, µM (doses to about 46.3 µM), most hits filed as inhibitors; HEK293 hNpr1 GloSensor cGMP, ANP-stimulated luminescence; 76,000 compounds, 1.6% hits; calls by dose curve; also: nearly all actives have a fitted effect of over 60% in size
Target sequence (P16066 whole entry, looked up): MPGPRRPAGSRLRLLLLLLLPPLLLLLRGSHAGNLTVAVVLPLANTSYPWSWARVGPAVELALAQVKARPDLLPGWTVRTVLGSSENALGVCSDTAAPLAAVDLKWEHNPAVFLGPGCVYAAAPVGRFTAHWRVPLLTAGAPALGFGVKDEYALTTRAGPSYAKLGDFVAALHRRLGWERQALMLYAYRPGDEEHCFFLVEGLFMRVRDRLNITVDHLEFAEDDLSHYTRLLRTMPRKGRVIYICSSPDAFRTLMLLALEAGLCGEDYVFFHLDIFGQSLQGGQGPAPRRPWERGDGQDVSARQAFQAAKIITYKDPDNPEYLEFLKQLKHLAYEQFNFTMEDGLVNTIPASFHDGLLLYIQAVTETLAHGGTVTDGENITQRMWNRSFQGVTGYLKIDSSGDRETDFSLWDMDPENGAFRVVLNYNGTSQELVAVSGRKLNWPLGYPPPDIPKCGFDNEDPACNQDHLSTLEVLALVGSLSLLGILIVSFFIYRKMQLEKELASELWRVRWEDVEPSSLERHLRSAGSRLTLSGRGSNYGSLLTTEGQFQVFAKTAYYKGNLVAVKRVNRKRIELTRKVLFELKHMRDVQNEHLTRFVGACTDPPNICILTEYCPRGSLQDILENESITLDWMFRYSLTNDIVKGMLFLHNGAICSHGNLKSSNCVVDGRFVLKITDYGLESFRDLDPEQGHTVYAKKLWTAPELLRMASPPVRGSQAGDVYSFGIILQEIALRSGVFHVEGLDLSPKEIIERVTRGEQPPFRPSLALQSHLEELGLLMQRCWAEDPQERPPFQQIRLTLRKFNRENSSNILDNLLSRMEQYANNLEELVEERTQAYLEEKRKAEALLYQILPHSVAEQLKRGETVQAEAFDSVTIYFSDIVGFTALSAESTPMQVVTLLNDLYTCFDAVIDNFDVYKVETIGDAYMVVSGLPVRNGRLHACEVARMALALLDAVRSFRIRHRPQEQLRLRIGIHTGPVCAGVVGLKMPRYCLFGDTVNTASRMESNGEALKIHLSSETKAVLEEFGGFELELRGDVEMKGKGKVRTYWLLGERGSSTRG
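Compound pre-incubated 30 min at room temperature on GloSensor-loaded HEK293 cells stably carrying hNpr1 and the pGS-40F cGMP biosensor. Stimulation uses hNppA at 0.1 nM final; luminescence is taken at baseline and 20 min post-agonist.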
HEK293 tox = Cytotoxic Profiling in HEK 293 Cell Line of Diverse Libraries Using Quantitative High-Throughput Screening; HEK 293 viability, ATP luminescence (CellTiter-Glo), 48-72 h; Potency, µM (titrated, usually from 115 µM), most hits filed as inhibitors; 94,000 compounds, 6.6% hits; AID 1345083, 2018; also: nearly all actives have a fitted effect of over 60% in size
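Cytotoxicity was scored by loss of ATP-coupled luminescence (CellTiter-Glo) in HEK 293 cells. Compound treatment ran 48 or 72 hr at 37 degree Celsius, 5% CO2, 95% humidity.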
FLuc inh-1 = Firefly luciferase inhibition profiling of diverse chemical library using quantitative high-throughput screening; purified P. pyralis luciferase, luminescence, biochemical; Potency, µM (titrated, usually from 115 µM), most hits filed as inhibitors; AID 1347043, 2019; 76,000 compounds, 2.5% hits; Luciferin 4-monooxygenase (Photinus pyralis), P08659; also: nearly all actives have a fitted effect of over 65% in size
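Inhibitors were tested against purified firefly luciferase in a biochemical, low-substrate format (both substrates at 10uM) and luminescence measured with a CCD imager.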
SNCA expr inhib = Primary qHTS assay for inhibitors of alpha-synuclein gene (SNCA) expression | HEK-293 SNCA-luciferase knock-in, luminescence, 24 h | Potency, µM (series often up to 57.2 µM), actives largely listed as inhibitors | 140,000 compounds, 0.17% hits | AID 1671194, 2021; also: nearly all actives have a fitted effect of over 45% in size
HEK293 viab = GF-AFC viability counterscreen for inhibitors of alpha-synuclein gene (SNCA) expression; Potency, µM (highest dose often 57.1 µM), most hits filed as cytotoxic; 150,000 compounds, 0.12% hits; HEK-293-SNCA-luc viability, GF-AFC fluorescence, 24 h; also: nearly all actives have a fitted effect of over 30% in size
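HEK-293-SNCA-luc cells (1500/well) plated 24 h, then exposed 24 h to a dilution series; GF-AFC added 30 min at 37C, fluorescence 405/540 nm; normalised to medium-only and DMSO wells, Hill fit.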
3T3 cytotox = Cytotoxic Profiling in NIH 3T3 Cell Line of Diverse Libraries Using Quantitative High-Throughput Screening; 94,000 compounds, 4.3% hits; Potency, µM (titrated, usually from 96.7 µM), hits mostly inhibitors; AID 1345082, 2018; NIH 3T3 viability, CellTiter-Glo ATP luminescence, 48-72 h; also: nearly all actives have a fitted effect of over 55% in size
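First NIH 3T3 cells are plated at 400 cells/well; next compound is pinned in; then plates incubate 48 or 72 hr at 37 °C; finally CellTiter-Glo is added and luminescence read after 10 min.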
FLuc SDR -ATP = Firefly luciferase (FLuc-C-HiBiT) SDR gain of signal screen - without ATP; shares compounds with FLuc inh-1; Purified FLuc-C-HiBiT, Nano-Glo HiBiT luminescence, no ATP; Potency, µM (top dose mostly 32.7 µM), usual class: activators; 1,300 compounds, 7.8% hits; also: nearly all actives have a fitted effect of over 55% in size
FLuc SDR ATP = Firefly luciferase (FLuc-C-HiBiT) SDR gain of signal screen - plus ATP; shares compounds with FLuc inh-1; purified FLuc-C-HiBiT + ATP, HiBiT complementation luminescence; Potency, µM (titrated, usually from 32.7 µM), usual class: activators; 1,300 compounds, 8.7% hits;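 also: signal reports ligand binding via conformational change of the enzyme rather than luciferase catalysis; nearly all actives have a fitted effect of over 55% in size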
FLuc inh-2 = Firefly luciferase (FLuc-C-HiBiT) enzymatic inhibition screen - Functional assay | shares compounds with FLuc inh-1 | purified FLuc-C-HiBiT enzyme, luciferin luminescence | Potency, µM (series often up to 32.7 µM), hits mostly inhibitors | 1,300 compounds, 42% hits; also: nearly all actives have a fitted effect of over 70% in size
Hits are given with their value; . = inactive; ? = inconclusive; / = no result shown; [ ] = dose if it differs, or a comment. A selection follows. Unless noted, calls follow the shape of the dose curve; as a rule, active = well fitted curve in the direction sought with a large enough effect; inconclusive = small, poorly fitted or top-dose-only effect, or another doubt; inactive = no such curve, though single readings can be large; an effect the other way counts as inactive or inconclusive.

SMILES | NPR1 antag | HEK293 tox | FLuc inh-1 | SNCA expr inhib | HEK293 viab | 3T3 cytotox | FLuc SDR -ATP | FLuc SDR ATP | FLuc inh-2
O=C(NCc1ccccc1)C1CCN(C(=O)c2ncn3c2COC(c2ccc(F)cc2)C3)CC1 (configuration not stated) | . | . | ? | . | . | . | / | / | /
Oc1cc(-c2nc3ccccc3s2)cc2c1OCCN(Cc1ncccn1)C2 | . | ? | ? | . | . | . | . | . | .
Cc1ccc(C)c(N2CCN(C(=O)C3CCN(c4nc(-c5ccc(C(C)C)cc5)no4)CC3)CC2)c1 | / | / | / | ? | . | / | . | ? | ?
CCc1cccc(NC(=O)Nc2cccc(-c3ccc(N4CCOCC4)nn3)c2)c1 | ? | 40µM | 2µM | . | ? | ? | ? | . | 6.2µM
CCOc1ccc(C(=O)N2CCC[C@H]2c2nc(-c3ccccc3)no2)cc1OCC | . | . | . | . | . | ? | / | / | /
COCCNC(=O)CCCN1C(=O)COc2ccc(C(=O)COc3ccc(C)cc3C)cc21 | . | ? | ? | ? | ? | . | / | / | /
CS(=O)(=O)c1ccc(CN2C[C@H](O)C[C@H]2c2nc(-c3ccc4c(c3)OCO4)no2)cc1 | . | . | . | . | . | ? | / | / | /
COC(=O)c1cccc(-c2noc(-c3ccccc3F)n2)c1 | / | / | / | / | / | / | . | . | ?
COc1ccc(-c2nc3ccccc3s2)cc1NC(=O)c1cc2ccccc2o1 | / | / | / | . | ? | / | . | . | .
COc1ncccc1-c1nccc2c(=O)cc(N(C)C)oc12 | . | . | . | . | . | ? | / | / | /
CC(C)CC(=O)NC1CCCc2c1[nH]c1c(Cl)cccc21 (configuration not stated) | . | ? | . | ? | . | ? | / | / | /
O=C(O)c1cccc2c1CCN2C(=O)Nc1ccc(F)cc1 | 0.32µM | 8.9µM | 0.0079µM | 0.89µM | . | ? | 11µM | 0.0062µM | 0.0035µM
O=C([C@@H]1C[C@H](Oc2cccnc2)CN1C(=O)c1ccc2ccccc2n1)N1CCCC1 | . | . | . | . | . | . | / | / | /
N#Cc1cccc(CN2CCc3ncc(C(=O)NCc4ccccc4)n3CC2)c1 | . | ? | . | ? | . | ? | / | / | /
CCOc1ccccc1C(=O)Nc1cc(-c2nc3cccnc3s2)ccc1C | / | / | / | . | . | / | / | / | /
CC(=O)Nc1ccc(C(=O)N2CCN(c3cccc(C=O)c3)C(=O)C2)cc1 | / | . | / | . | . | . | / | / | /
Oc1cc(-c2nc3ccccc3s2)cc2c1OCCN(Cc1cccn1-c1nccs1)C2 | / | / | / | / | / | / | . | . | .
O=C(Nc1ccc(-c2nc3ccccc3s2)c(O)c1)c1ccccc1 | / | / | / | / | / | / | . | . | .
COc1cc(N(C)CCN(C)C)c(N)cc1Nc1nccc(-c2cn(C)c3ccccc23)n1 | / | / | / | / | . | / | / | / | /
COc1ccc(-c2nc3ccccc3s2)cc1NC(=O)c1ccc(C#N)cc1F | / | / | / | . | . | / | . | . | .
CCN(CC)Cc1ccc(C(=O)N(CCc2ccccc2OC)[C@@H]2CCNC2)cc1 | / | / | / | / | . | / | / | / | /
Oc1cc(-c2nc3ccccc3s2)cc2c1OCCN(Cc1cccn1-c1ccc(Cl)cn1)C2 | / | / | / | / | / | / | . | . | .
CCc1cccc(NCc2ccccc2-c2nnc(-c3ccccc3Cl)o2)c1 | / | / | / | . | . | / | . | . | .
COc1ccc(-c2noc(-c3ccc(N4CCN(C)CC4)c([N+](=O)[O-])c3)n2)cc1 | / | / | / | . | . | / | . | . | ?
COc1ccc(-c2nc3ccccc3s2)cc1NC(C)=O | / | / | / | . | . | / | . | . | ?
SMILES | NPR1 antag | HEK293 tox | FLuc inh-1 | SNCA expr inhib | HEK293 viab | 3T3 cytotox | FLuc SDR -ATP | FLuc SDR ATP | FLuc inh-2
O=C(C1CCCC1)N1CCC(Oc2cnc3c(ccn3-c3cncnc3)c2)CC1 | . | ? | . | . | ? | ? | / | / | /
O=C(Cn1c(=O)oc2ccccc21)N1CCC(N2CC3CC(C2)[C@H]2CCCC(=O)N2C3)CC1 (some centres not stated) | . | . | . | . | . | . | / | / | /
Cc1ccccc1-c1noc(-c2ccc(N3CCCC3)c([N+](=O)[O-])c2)n1 | / | / | / | ? | . | / | . | ? | ?
Cn1ncc2c(C(=O)NCc3ccc(F)cc3)cc(-c3ccccc3F)nc21 | / | . | / | / | / | ? | / | / | /
Cc1ccc(-c2ccccc2CN2CCN([S+](=O)([O-])c3ccccc3)CC2)cc1Cl | / | ? | / | . | .[12.5 µM] | ? | / | / | /
C=CCOC(=O)C1=C(C)N=C2SC=C(CC(=O)N3CCCC3)N2C1c1ccc(OC)cc1OC (configuration not stated) | . | ? | . | . | . | . | / | / | /
CC(C)NC[C@H]1Cn2c(-c3cccc(Cl)c3)cnc2CO1 | . | . | . | . | . | . | / | / | /
COc1ccc(-c2nc(C)c(CCNC(=O)c3c(F)cccc3F)s2)cc1 | / | / | / | . | . | / | . | . | .
Cc1cc(NC(=O)c2ccccc2F)ccc1-c1nc2ccccc2s1 | / | / | / | . | . | / | . | . | ?
O=C(NCCc1ccccc1)C1CCN(Cc2ccccc2-c2ccccc2F)CC1 | / | ? | / | / | / | . | / | / | /
COc1cccc(CN2CCc3nc(C4CC4)nc(-c4ccc(O)cc4)c3C2)c1 | . | ? | . | . | . | ? | / | / | /
COCCCNC(=O)c1cn2cc(-c3ccc(C)cc3)sc2n1 | / | ? | / | . | . | ? | / | / | /
CCCc1nnsc1C(=O)N[C@@H]1COCC[C@@H]1OCC1CC1 | . | . | . | . | . | . | / | / | /
Cc1ccc(S(=O)(=O)NC[C@H]2OC[C@@H](NC3CCOCC3)[C@@H]2O)cc1 | . | . | . | . | . | . | / | / | /
O=C(c1cccnc1)N1CCCC2(CN[S+](=O)([O-])c3cccnc3N2)C1 (configuration not stated) | / | . | / | / | / | . | / | / | /
